Measurements reported in article PMC12215968.

Columns and labels:
[1] = target: Ubiquitin-ribosomal protein eS31 fusion protein (UniProt P62979); test: cross-link between two proteins; cross-linking mass spectrometry
[2] = target: Histone H1.2 (UniProt P16403); test: as above
[3] = target: Ubiquitin-conjugating enzyme E2 L3 (UniProt P68036); test: as above
[4] = target: 26S proteasome non-ATPase regulatory subunit 2 (UniProt Q13200); test: as above
[5] = target: Ubiquitin-like FUBI-ribosomal protein eS30 fusion protein (UniProt P62861); test: as above
[6] = target: Ribosomal protein eL42-like (UniProt Q969Q0); test: as above
[7] = target: Adenylyl cyclase-associated protein 1 (UniProt Q01518); test: as above
[8] = target: Large ribosomal subunit protein eL24 (UniProt P83731); test: as above
[9] = target: T1, Junctophilin-2 (UniProt Q9BR39); test: as above
T1 sequence: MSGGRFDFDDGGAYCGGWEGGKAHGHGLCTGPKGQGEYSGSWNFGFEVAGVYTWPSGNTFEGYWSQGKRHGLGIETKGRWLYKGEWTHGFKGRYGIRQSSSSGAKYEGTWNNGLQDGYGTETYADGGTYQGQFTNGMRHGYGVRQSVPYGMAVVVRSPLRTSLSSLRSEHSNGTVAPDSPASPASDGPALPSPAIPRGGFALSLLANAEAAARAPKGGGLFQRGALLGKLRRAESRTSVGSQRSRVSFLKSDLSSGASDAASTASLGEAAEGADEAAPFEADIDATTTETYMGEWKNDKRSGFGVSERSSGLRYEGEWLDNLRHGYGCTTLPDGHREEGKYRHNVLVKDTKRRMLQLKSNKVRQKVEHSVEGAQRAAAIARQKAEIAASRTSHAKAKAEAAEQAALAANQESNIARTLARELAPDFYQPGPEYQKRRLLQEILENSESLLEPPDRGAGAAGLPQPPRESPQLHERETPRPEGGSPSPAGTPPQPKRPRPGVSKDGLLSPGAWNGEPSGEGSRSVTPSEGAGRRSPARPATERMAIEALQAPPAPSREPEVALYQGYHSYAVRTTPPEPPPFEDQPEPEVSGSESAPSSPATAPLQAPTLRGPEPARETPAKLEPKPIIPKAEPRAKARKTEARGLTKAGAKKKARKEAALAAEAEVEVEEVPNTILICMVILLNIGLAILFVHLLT

[10] = target: Elongation factor 1-alpha 2 (UniProt Q05639); test: as above
[11] = target: Peptidyl-prolyl cis-trans isomerase A (UniProt P62937); test: cross-linking mass spectrometry
[12] = target: Thymosin beta-4 (UniProt P62328); test: cross-linking mass spectrometry
[13] = target: Histone H2B type F-S (UniProt P57053); test: cross-link between two proteins; cross-linking mass spectrometry
[14] = target: Thymosin beta-10 (UniProt P63313); test: as above
[15] = target: Eukaryotic translation initiation factor 3 subunit C (UniProt Q99613); test: cross-linking mass spectrometry
[16] = target: Heat shock protein HSP 90-beta (UniProt P08238); test: cross-link between two proteins; cross-linking mass spectrometry
[17] = target: Putative heat shock protein HSP 90-beta-3 (UniProt Q58FF7); test: as above

**Q.** Histone H2A type 1-D, P20671 was tested. Which “listed as a hit” value [1] did it give?
**A.** yes

**Q.** For “Non-histone chromosomal protein HMG-17, P05204”, which “listed as a hit” value [2] is on record?
**A.** yes

**Q.** Which “listed as a hit” value [3] does the source give for “Ubiquitin-ribosomal protein eS31 fusion protein, P62979” here?
**A.** yes

**Q.** “26S proteasome regulatory subunit 8, P62195” was tested. Which “listed as a hit” value [4] did it give?
**A.** yes

**Q.** With Elongation factor 2, P13639 as the substance, how does the “listed as a hit” value [5] read?
**A.** yes

**Q.** “Large ribosomal subunit protein uL1, P62906” was tested. Which “listed as a hit” value [6] did it give?
**A.** yes

**Q.** Actin, alpha cardiac muscle 1, P68032 was tested. Which “listed as a hit” value [7] did it give?
**A.** yes

**Q.** With “Large ribosomal subunit protein eL8, P62424” as the substance, how does the “listed as a hit” value [8] read?
**A.** yes

**Q.** For Histone H2A type 1-B/E, P04908, which “listed as a hit” value [1] is on record?
**A.** yes

**Q.** With Histone H2B type 1-C/E/F/G/I, P62807 as the substance, how does the “listed as a hit” value [9] read?
**A.** yes

**Q.** How did the “listed as a hit” value [10] turn out when “Large ribosomal subunit protein uL13, P40429” was run?
**A.** yes

**Q.** Actin, cytoplasmic 1, P60709 was tested. Which “listed as a hit” value [11] did it give?
**A.** yes

**Q.** What about the “listed as a hit” value [12] of the same substance?
**A.** yes

**Q.** How did the “listed as a hit” value [13] turn out when Histone H2A type 1, P0C0S8 was run?
**A.** yes

**Q.** For Actin, cytoplasmic 2, P63261, which “listed as a hit” value [14] is on record?
**A.** yes

**Q.** For “Small ribosomal subunit protein uS15, P62277”, which “listed as a hit” value [15] is on record?
**A.** yes

**Q.** Which results are given for O60361?
**A.** listed as a hit [16]: yes; listed as a hit [17]: yes
